High-throughput results from PubChem.
An excerpt weighted towards active compounds, which were near 12% of everything screened.
PLK1 PBD inh = PLK1 (human) polo-box domain binding inhibition | actives 2.8% (n = 360,000) | Plk1 PBD binding of FITC phosphopeptide, fluorescence polarization | Potency, µM, for inactives: max response, negative = inhibition, actives largely listed as inhibitors | AID 720504; further: series mostly up to about 57 µM; on the % scale 0 is the no-effect control and ±100 the full control effect; nearly all actives have a fitted effect of over 65% in size
G9a inh = G9a (human) methyltransferase inhibition. G9a H3K9 monomethylation, AlphaScreen, 2 h. Potency, µM (series often up to 102 µM), for inactives: at the highest dose activity, negative = inhibition, most hits filed as inhibitors. actives 8.8% (n = 350,000). AID 504332; further: on the % scale 0 is the no-effect control and ±100 the full control effect; nearly all actives have a fitted effect of over 75% in size
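Step 1: enzyme (final 20 nM) with compound, 15 min RT. Step 2: substrate peptide 500 nM and SAM 20 uM, 2 h RT. Step 3: anti-H3K9me1 antibody and AlphaScreen beads, 10 min, then plate read.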
Sfp inh = inhibitors of Bacillus subtilis Sfp phosphopantetheinyl transferase; actives 3.5% (n = 310,000); AID 1490; Q9F4F7; Potency, µM, without a hit: largest response in the series, negative = inhibition, usual class: inhibitors; Biochemical Sfp PPTase activity, qHTS;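 further: the enzyme is Sfp with the accession as filed and its product quenches rhodamine fluorescence; 0% = enzyme reaction without inhibitor and -100% = no enzyme wells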
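Buffer: 50 mM Hepes-Na pH 7.6, 10 mM MgCl2, 0.01% Nonidet P-40, 0.01% BSA. Enzyme 15 nM, pre-exposed to compound 15 min; substrates then added and fluorescence change tracked over 30 min.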
JMJD2A Tudor inh = JMJD2A Tudor domain (human) inhibition | AlphaScreen JMJD2A-Tudor / H3K4me3 peptide binding | actives 4.4% (n = 390,000) | Potency, µM (top dose mostly 114 µM), inactives show at the top dose activity change, negative = inhibition, most hits filed as inhibitors | AID 504339; further: on the % scale 0 is the no-effect control and ±100 the full control effect; nearly all actives have a fitted effect of over 50% in size
BAZ2B inh = BAZ2B (human) inhibition; AlphaScreen BAZ2B-H3K14Ac peptide displacement; Potency, µM (series often up to 114 µM), inactives show top-dose activity change, negative = inhibition, hits mostly inhibitors; actives 4.4% (n = 360,000); AID 504333; further: on the % scale 0 is the no-effect control and ±100 the full control effect; nearly all actives have a fitted effect of over 60% in size
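Compounds, titrated to a top concentration of 110 uM, were incubated 30 min at room temperature with preformed BAZ2B/acetyl-K14 H3 peptide complex (50 nM each). Proximity signal was measured by AlphaScreen after 20 min with beads.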
HP1b chromo inh = blocks HP1-beta chromodomain binding to methylated histone tails. AlphaScreen HP1-beta / biotin-H3K9me3 peptide binding. Potency, µM (top dose mostly 114 µM), for inactives: at the highest dose activity change, negative = inhibition, hits mostly inhibitors. actives 0.56% (n = 390,000). AID 540317; further: nearly all actives have a fitted effect of over 70% in size
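HP1-beta protein (50 nM final) preincubated 30 min at room temperature with biotinylated H3(1-18)K9me3 peptide (50 nM) in PBS pH 7.4, 0.01% Tween-20, then compound added for 30 min. AlphaScreen streptavidin donor/nickel chelate acceptor beads (10 ug/mL final), 30 min dark, luminescence read.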
* hit, by the source's call; ? = inconclusive; · = not tested or not shown; [ ] = remark or other dose. The call rests on the fitted dose curve; in most records, active means well fitted curve in the direction sought with a large enough effect; inconclusive means small, poorly fitted or top-dose-only effect, or another doubt; inactive means no such curve, though single readings can be large; an effect the other way counts as inactive or inconclusive. Potency means the concentration at half of the fitted maximal effect.

SMILES | PLK1 PBD inh | G9a inh | Sfp inh | JMJD2A Tudor inh | BAZ2B inh | HP1b chromo inh
Cc1onc(-c2c(F)cccc2Cl)c1C(=O)OCc1cnc(Cl)s1 | 2% | 102% | -4% | 74% | 28% | 133%
COc1ccc(C(=O)/C=C2\NCC3c4ccccc4CCN3C2=O)cc1 (stereo not given) | 9.5µM* | -5%[12.7 µM] | ? | -13%[57.1 µM] | 10%[57.1 µM] | -21%
O=C(/C(C=Nc1cccc(C(F)(F)F)c1)=C(/O)c1ccco1)C(F)(F)F | -14% | ? | -4% | -14% | ? | 32%
COCC(C)NC(=O)NC1(C(F)(F)F)Oc2ccc(Cl)cc2O1 (stereo not given) | -12% | 35µM* | -28% | -15%[57.1 µM] | 12% | 3%
Cc1ccc(-n2c(-c3ccncc3)n[nH]c2=S)cc1C | -5% | 5µM* | 45µM* | 5µM* | -1% | 14%
COc1ccc(OC)c(CN2CCCCCC2)c1 | -9% | 45µM* | 10% | 14µM* | 79µM* | ?
CCCCCC(O)c1ccc([C@H]2CCC(=O)[C@@H]2CCCCCCC(=O)O)cc1 (stereo not given in full) | · | · | 3% | · | · | ·
CCN(CC)S(=O)(=O)c1cccc(-c2nc3n(n2)Cc2ccccc2-3)c1 | -6% | 50µM* | 11% | -32% | -33% | 24%
CCNc1oc(-c2ccccc2F)nc1S(=O)(=O)c1ccccc1 | -15% | 45µM* | -9% | -9% | -21% | 16%
C[C@H](CO)N1C[C@H](C)[C@@H](CN(C)C(=O)Nc2ccc(C(F)(F)F)cc2)Oc2ccc(NS(=O)(=O)c3ccccc3)cc2C1=O | -5% | · | · | -10% | · | 56%
COc1cc(C(=O)NC(c2ccc(Cl)cc2)c2cc(Cl)c3cccnc3c2O)cc(OC)c1OC (stereo not given) | · | 22%[59 µM] | · | -17% | 3% | 65%
CCOC(=O)c1c(-c2ccccc2)csc1NC(=O)c1ccc(S(=O)(=O)N2CCOCC2)cc1 | 4% | -5%[59 µM] | 11% | 13% | -3% | 68%
O=C(Cn1cnc2ccccc21)N/N=C/c1ccccn1 | -7% | -1%[0.501 µM] | 79µM* | -10% | 10µM* | 23%
O=C(Nc1ccccc1N1CCCC1)c1ccc(N2CCCC2=O)cc1 | -3% | 35µM* | · | -23% | -24% | 8%
N#Cc1ccc2c(=O)n(-c3ccccc3)sc2c1 | 3µM* | · | · | · | · | ·
COc1cccc(OC)c1OCCOCCN1CCN(C)CC1 | 1% | -4%[2.33 µM] | 7% | -1% | 13% | 23%
COC(=O)c1c(NC(=O)c2cnccn2)sc2c1CCC2 | -23% | 20%[2.33 µM] | -23% | -8% | -14% | 43%
COCCOC(=O)C(CC(=O)O)NCc1ccco1 (stereo not given) | -3% | · | ? | ? | -7% | -8%
O=C(Nc1ccccc1N1CCCC1)c1ccccc1Cl | -11% | 40µM* | 12% | -21% | ? | 24%
Cc1nccn1CCOc1ccccc1Cl | -3% | 22%[59 µM] | 17% | -12% | -28% | 29%
O=C1CCCC(O)=C1N=Nc1c(Cl)cc(C(F)(F)F)cc1Cl | -6% | · | ? | ? | 71µM* | -7%
Cc1cccc(NC(=O)C2C3C=CC(C4CC34)C2C(=O)O)c1 (stereo not given) | -17% | ? | 50µM* | -7% | 10% | 24%
Cc1ccc(Cl)cc1NC(=O)CN1C(=O)CSc2ccc(S(=O)(=O)N3CCCC3)cc21 | · | -8%[59 µM] | · | -6% | -12% | 25%
Cn1nc(CC(=O)Nc2ccc3c(c2)OCCO3)c2ccccc2c1=O | -4% | 13%[12.7 µM] | 13% | -3% | 0% | 30%
CCCCNC(=S)NCCN1CCCCC1 | -5% | 2µM* | 56µM* | 1.6µM* | 4% | ?
SMILES | PLK1 PBD inh | G9a inh | Sfp inh | JMJD2A Tudor inh | BAZ2B inh | HP1b chromo inh
CCC1CCC2(CC1)NC(=O)N(CC(=O)Nc1cccc(S(=O)(=O)N(C)c3ccccc3)c1)C2=O (stereo not given) | 2% | 5.6µM* | · | -27% | -6% | 46%
CCC(C)(C)C(=O)O[C@@H]1C[C@H](C)C=C2C=C[C@H](C)[C@@H](CC[C@H]3C[C@@H](O)CC(=O)O3)[C@H]21 | · | 15%[21.5 µM] | 5% | · | · | ·
C#CCN1C(=O)S/C(=C/C=C/c2ccc(N(C)C)cc2)C1=O | 28% | 8.9µM* | -11% | 25µM* | 10µM* | 20µM*
O=C1CC(c2nc3ccccc3[nH]2)CN1c1ccccc1 (stereo not given) | 0% | ? | 14% | -15% | -5% | 1%
Cc1cc(/C=C2/C(=O)N(C)C(=S)N2C)c(C)n1C1CC1 | 1% | 79µM* | -17% | ? | ? | -11%
CCC(=O)N1CCc2cc(S(=O)(=O)CCC(=O)N3CCN(c4ccc(F)cc4)CC3)ccc21 | -13% | 18% | 2% | -10% | -21% | 17%
COc1cc(OC)c(OC)cc1/C=C1/C(=O)N=C(N)N1C | 21µM* | 3% | 19% | -32% | -17% | 20%
COC(=O)[C@@H]1C[C@@]2(O)[C@@H](O)[C@@H](O)[C@@H](O)C[C@H]2N1Cc1ccc(N2CCOCC2)cc1 | · | · | 17% | · | · | ·
c1ccc(CCCN2CCN(c3ccccn3)CC2)cc1 | -13% | 40µM* | -19% | 25µM* | ? | ?
COc1cc(OC)cc(C(=O)NCC(=O)OCC(=O)Nc2ncc(Cl)cc2Cl)c1 | -19% | 71µM* | 7% | -27% | -18% | -5%
COc1cc(OC)cc(N(C(=O)c2ccco2)C(C(=O)NC2CCCC2)c2ccc(N(C)C)cc2)c1 (stereo not given) | 3% | 22µM* | 6% | ? | ? | -20%
c1ccc2c(c1)oc1c(NCC3CCCO3)ncnc12 (stereo not given) | -4% | · | 2% | -11% | -35% | 31%
CCN1CCN(C(=S)c2ccc(OCC(=O)Nc3ccc(OC)cc3)cc2)CC1 | -4% | · | · | -12% | · | 12%
C[C@H](NS(=O)(=O)c1ccccc1F)C(=O)OCC(=O)Nc1ccc2c(c1)OCCO2 | 1% | · | · | -18% | · | 6%
CNC(=O)Nc1cc(C)nn1C | 19µM* | 5% | 11% | ? | -17% | 18%
O=S(=O)(Nc1ncnc2sc3c(c12)CCC3)c1ccc(Cl)s1 | ? | 10µM* | 4% | -34% | ? | 20%
